Source: PubChem BioAssay
KB-3-1 cytotox = KB-3-1 parental cell cytotoxicity; 1.4% of 400,000 active; KB-3-1 viability, CellTiter-Glo ATP luminescence, 72 h; Potency, µM (series often up to 46.1 µM), hits mostly cytotoxic; further: nearly all actives have a fitted effect of over 60% in size
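Screening of KB-3-1 cells (DMEM, 10% FBS, phenol-red free) ran from lowest to highest compound concentration; after 72 h at 37 °C viability was read luminescently and curves fitted.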
ELG1 DNA repair = inhibitors of ELG1-dependent DNA repair in HEK293T cells. HEK293T ELG1-luciferase reporter, luminescence, 16 h; DNA damage induced by 5-fluorouridine. Potency, µM (series often up to 46.1 µM), hits mostly inhibitors. 2.3% of 330,000 active; further: nearly all actives have a fitted effect of over 55% in size
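HEK293T cells expressing luciferase-tagged ELG1 (2,000/well) received 5-Fluorouridine plus compound or DMSO for 16 hr at 37 °C. Luciferase was read by ONE-Glo luminescence after 30 min at room temperature.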
MCF10A rerep = DNA re-replication induction in MCF 10a cells. Potency, µM (series often up to 46.1 µM), usual class: activators. 2.9% of 350,000 active. MCF 10A DNA re-replication, Hoechst nuclear intensity, 48 h; further: nearly all actives have a fitted effect of over 50% in size
KB-V1 cytotox = KB-V1 MDR subline cytotoxicity; KB-V1 MDR cells viability, CellTiter-Glo, 72 h; Potency, µM (series often up to 46.1 µM), most hits filed as cytotoxic; AID 1347076; 3.4% of 400,000 active; further: nearly all actives have a fitted effect of over 60% in size
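Cytotoxicity via CellTiter-Glo luminescence after 72 h compound exposure at 37 degrees C. Cells: drug-selected KB-V1 line, DMEM phenol-red free plus 10% FBS. Compounds tested at multiple concentrations; normalized data fitted to concentration-effect curves.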
SW480 rerep = induces DNA re-replication in SW480 colon adenocarcinoma cells | SW480 DNA re-replication, Hoechst DNA content imaging, 48 h | AID 624297 | Potency, µM (doses to about 46.1 µM), actives largely listed as activators | 1.8% of 340,000 active; further: nearly all actives have a fitted effect of over 55% in size
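DNA re-replication was detected as more nuclei of elevated Hoechst intensity after 48 hr exposure to compound (23 nL pinned per well of 250 cells).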
A number is an active result; 0 = inactive; ? = inconclusive; - = not tested or not shown; [ ] = another dose, or the depositor's remark. An excerpt weighted towards active compounds, which were near 8.2% of everything screened. The call rests on the fitted dose curve; in most records, active means well fitted curve in the direction sought with a large enough effect; inconclusive means small, poorly fitted or top-dose-only effect, or another doubt; inactive means no such curve, though single readings can be large; an effect the other way counts as inactive or inconclusive.

SMILES	KB-3-1 cytotox	ELG1 DNA repair	MCF10A rerep	KB-V1 cytotox	SW480 rerep
CCOc1cc(CN2CCSCC2)ccc1O	0	0	0	0	0
COCC(=O)Nc1cc(Cl)ccc1C	0	0	0	0	0
COc1ccc(NC(=O)C2(C)CCCN(C(C)C)C2)cc1OC (centres undefined)	0	-	-	?	-
O=S(=O)(c1ccccc1)c1cnc(-c2cccnc2)nc1-c1ccccc1	0	0	0	8.2µM	0
COC(=O)c1[nH]c2cc(C)ccc2c1NC(=O)CN1CCN(c2ccccc2OC)CC1	?	20.6µM	0	?	0
COc1ccc(Cl)cc1NC(=O)CN1c2ccccc2CC1C (centres undefined)	?	?	0	15µM	0
CCOc1cc(/C=N/NC(=O)N/N=C/c2ccc(O)c(OCC)c2)ccc1O	6.51µM	-	?	0	?
NS(=O)(=O)c1ccc(N/N=C/c2cn(-c3ccccc3)nc2-c2cccs2)c([N+](=O)[O-])c1	?	0	0	0	0
O=C(CCc1nc(-c2ccccc2Cl)no1)Nc1cccnc1	0	?	0	?	0
Clc1ccc(C2=NN(c3ccccc3)C(c3ccco3)C2)cc1 (centres undefined)	0	?	0.73µM	0	3.7µM
CCOC(=O)N1CCN(C(=O)C[C@@H]2C[C@@]3(C(=O)OCC)CCC=C3N(Cc3ccc4c(c3)OCO4)C2=O)CC1	0	-	-	0	-
COc1ccc(OC(C)C(=O)Nc2cccc([N+](=O)[O-])c2)cc1 (centres undefined)	0	0	0	16µM	0
COCCOC(=O)c1c(NC(=O)CN2c3ccccc3CC2C)sc(C(N)=O)c1C (centres undefined)	0	9.2µM	0	?	0
Cc1cc2c(NC(=O)Nc3ccc(C(C)(C)C)cc3)cccc2nn1	?	14.6µM	?	0	?
CN1C(=O)[C@@](O)(CC(=O)c2ccccc2)c2cc(Br)ccc21	?	-	-	0	-
CCCCOc1ccc(C(=O)NCCc2csc(-c3cccc(F)c3)n2)cc1	0	-	-	0	-
CC(C)Cn1cc(C(=O)NCCCN2CCC(C)CC2)c2c3ccccc3n(C)c2c1=O	0	-	0	0	0
O=C1CCCC2=C1C1c3ccccc3C(=O)N1c1ccc(C(=O)c3ccccc3)cc1N2 (centres undefined)	?	16µM	?	?	0[9.22 µM]
CC(NC(=O)C1CCN(S(=O)(=O)c2ccc(F)cc2)CC1)c1ccccc1 (centres undefined)	0	-	-	0	-
COc1cccc(CNCC(O)(c2ccc(Cl)cc2)c2ccc(Cl)cc2)c1	?	?	?	15µM	?
CC(C(=O)Nc1ccc(F)c(Cl)c1)N1Cc2ccccc2C1=O (centres undefined)	0	-	-	0	-
O=C(Nc1ccc(Cl)cc1F)c1oc(=O)c2ccccc2c1-c1ccccc1	0	-	-	?	-
CN1CCN(C(=O)/C=C/c2ccc(C#N)cc2)CC1	0	0	0	?	0
CC(C)COC(=O)C1C(=O)CC(C)(O)C(C(=O)OCC(C)C)C1c1cccnc1 (centres undefined)	0	0	0	16.4µM	0
CCOCCCn1c(SCc2nc3ccccc3s2)nc2ccccc2c1=O	11.6µM	?	?	2.31µM	?
SMILES	KB-3-1 cytotox	ELG1 DNA repair	MCF10A rerep	KB-V1 cytotox	SW480 rerep
Cc1cc(NC(=O)COC(=O)C(Nc2ccc(C(F)(F)F)cc2Cl)C(C)C)no1 (centres undefined)	0	?	21µM	0	0
Cc1ccc2oc(-c3ccc(C)c(NC(=O)COc4ccccc4C)c3)nc2c1	0	-	-	0	-
COc1cc(Nc2nc3ccccc3nc2NS(=O)(=O)c2ccc([N+](=O)[O-])cc2)cc(OC)c1OC	0	16.4µM	0	?	?
Nc1cc(S(=O)(=O)Nc2ccc(Cl)cc2)ccc1N1CCOCC1	23.1µM	14.6µM	?	?	0
O=C(N/N=C/c1cc(Cl)cc([N+](=O)[O-])c1O)NC12CC3CC(CC(C3)C1)C2	?	0	18.4µM	?	0
O=C(NCCc1ccccc1)C(=O)NCCC1CCCCN1S(=O)(=O)c1ccccc1 (centres undefined)	0	0	0	0	0
COc1nc(/C=C/N(C)C)c([N+](=O)[O-])c(OC)n1	0	0	6.5µM	0	0
Cc1oncc1-c1csc(-c2ccccc2Cl)n1	?	?	0	13µM	0[1.84 µM]
Cc1cc2oc(=O)cc(CN3CCN(S(=O)(=O)c4ccc5c(c4)OCCO5)CC3)c2cc1C	0	?	0	0	0
c1ccc(-[n+]2nc(Nc3cccc4ccccc34)sc2-c2c3ccccc3cc3ccccc23)cc1	0	0	0	0	0[9.22 µM]
COC(=O)C1=CN(Cc2ccc(C)cc2)C=C(C(=O)OC)C1c1ccc(F)c(F)c1	0	0	23µM	?	4.6µM
COc1ccc(S(=O)(=O)N2CCC(C(=O)NCCOc3ccccc3F)CC2)cc1OC	0	0	0	23µM	0
COc1ccccc1CN1CN(S(=O)(=O)c2ccccc2)c2nc3ccccc3nc21	?	0	?	?	0
CC(=O)Oc1ccc(N(c2ccccc2)S(=O)(=O)c2ccc(C)cc2)cc1	?	?	?	14.6µM	?
COc1cc(-c2c(C#N)c(N)nc3c2CCCC3)cc(OC)c1OC	0	0	0	0	0
CCOC(=O)N1CCN(C(=O)CSc2nc3nc(C)cc(C)n3n2)CC1	0	0	0	0	0
CCOc1ccc(S(=O)(=O)Nc2cccc(C(=O)N3CCN(c4ccccc4O)CC3)c2)cc1	0	?	?	21µM	0
CC(=O)N/C(=N\c1nc(C)cc(C)n1)Nc1ccc(Cl)cc1Cl	0	0	0	0	0
O=C1NC2c3ccccc3CC2O1 (centres undefined)	?	0	0	?	0
C=CCn1c(SCc2nc3ccccc3[nH]2)nnc1-c1cccc(OC)c1	0	?	0	3.7µM	0
COc1ccc(OC)c(NC(=O)c2cc(-c3cc(Cl)ccc3O)n[nH]2)c1	?	?	14.6µM	?	?
CCOC(=O)Nc1nc2ccc(Cn3cccc3)cc2[nH]1	0.58µM	-	3.3µM	1.2µM	1.3µM
CCN(CC)C(=O)C1=C(C)N(Cc2ccc(OC)cc2)C(=O)C(CC(=O)NC2CCCC2)C1 (centres undefined)	0	-	-	0	-
CN(C)C(CNc1ncnc2sc3c(c12)CCCCC3)c1ccco1 (centres undefined)	0	0	0	?	0
Cc1ccc(S(=O)(=O)N2CC(CO)=CCC2c2ccccc2)cc1 (centres undefined)	0	-	-	?	-
CCOC(=O)C(=CNc1cccnc1Oc1ccc(C)c2c1CCC2)C(=O)OCC	0	14.6µM	0	?	?
Cc1ccccc1NC(=O)c1nc(SCc2ccccc2F)ncc1Cl	?	-	-	0	-
O=C(Nc1ccccc1)/C(=C/c1ccc2c(c1)OCO2)NC(=O)c1ccco1	0	0	0	?	0
